The values below come from PubChem BioAssay (NCI).

Compounds without any hit were thinned out: in the full panel of roughly 83,000, 20% have a hit.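 Single-dose data. Exposure time 48 hours. Values below 10 considered active.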 Activity calls are given as the source filed them.

This experiment concerns NCI-H322M lung. In words: NCI-60 one-dose screen, 48 h (100 = growth as untreated, 0 = no growth, -100 = all killed). The note with it: 10 µM unless noted.
As to `COc1ccc(-c2nnc(SCC(=O)Nc3ccc(C(=O)/C=C/c4cc(OC)c(OC)c(OC)c4)cc3)n2-c2ccccc2)cc1OC`, the growth is 34.5% [100 µM] (inactive).
`COc1ccc2cn3c4ccc(O)cc4[nH]c(=O)c3c2c1`: the growth was 41% (inactive).
In the case of `COc1ccc(/C=N/c2cc(C(C)(C)C)nn2-c2ccccc2)cc1`, the growth is 110% (inactive).
With `CCCCCCCCCCC1OC(C)CC(C)O1` (stereo not given), the growth is 102% (inactive).
As to `S=C(N/N=C/c1cc(Cl)cc(Cl)c1)NC12CC3CC(CC(C3)C1)C2`, the growth was 62.2% (inactive).
On to `CCOC1=C(Cl)C(=O)C(OCC)=C(Cl)C1=O`, for which the growth is 94.7% (inactive).
For `COC(=O)/C=C1/CCCCC1(C)C(=O)OC` (stereo not given), the growth was 105% (inactive).
With `CCCCCCCCCCC(C[N+](C)(C)C/C=C/c1ccccc1)C(O)c1ccccc1` (stereo not given), the growth was 46.7% (inactive).
As to `C=CC1CN2CCC1CC2C(O)c1ccnc2ccc(OC)cc12` (stereo not given), the growth was 94.4% (inactive).
Turning to `CC(=O)c1ccc2c(c1)c1ccccc1n2C`, the growth was 86.2% (inactive).
With `CC(=O)Nc1nc(C)c(C(=O)NNS(=O)(=O)c2ccccc2)s1`, the growth is 99.4% (inactive).
With `Cc1cc2cn3c4ccc(O)cc4nc(N)c3c2cc1C` the figure was 7.56% (active); with `COc1cc(-c2nn(-c3ccc(NC(=O)Nc4ccc(Cl)c(Cl)c4)cc3)cc2-c2ccncc2)ccc1Cl`, 68.4% (inactive); with `CCOC(=O)c1sc(NS(=O)(=O)c2ccccc2)nc1C`, 122% (inactive).
Consider `Clc1ccc(I)c2ccccc12`, for which the growth was 95.3% (inactive).
On to `N#Cc1c2cccnc2c2nnc3cc(Cl)c(Cl)cc3n12`, for which the growth is 44.5% (inactive).
Turning to `COc1ccc(C(=O)NCCNc2nccc(-c3c(-c4ccc(F)cc4)nc4sccn34)n2)cc1`, the growth was 68.1% (inactive).
With `CC(O)CN(CC(C)O)N(CC(C)O)CC(C)O` (stereo not given) the figure was 107% (inactive); with `O=C(Nc1ccc(-n2cc(-c3ccncc3)c(-c3ccc(Cl)c(O)c3)n2)cc1)c1cc(C(F)(F)F)cc(C(F)(F)F)c1`, 116% (inactive); with `COc1cc(-c2nn(-c3ccc(NC(=O)c4cc(Cl)cc(Cl)c4)cc3)cc2-c2ccncc2)ccc1Cl`, 104% (inactive).
In the case of `CCCCCCC(C)N(CC(C)(C)O)C(=O)c1ccc([N+](=O)[O-])cc1` (stereo not given) it was 91.1% (inactive).
With `COc1cc(-c2nn(-c3ccc(NC(=O)c4ccc(Cl)c(Cl)c4)cc3)cc2-c2ccncc2)ccc1Cl`, the growth is 101% (inactive).
`COC(=O)[C@@H]1[C@H](O)[C@H](C)[C@H](O)[C@H](C)/C=C\C=C(C)C(=O)Nc2c(C)c(OC(C)=O)c3c(c2O)C(=O)C(C)=C2OCOC(=C23)C(C)=C[C@@](C)(O)[C@H](O)[C@@H](C)[C@H]1OC(C)=O`: the growth is 121% (inactive).
With `C/C(=C\c1ccc2ccccc2c1)[N+](=O)[O-]`, the growth is 78.2% (inactive).
In the case of `Cc1cc2cn3c4ccc(O)cc4[nH]c(=O)c3c2cc1C` it was -8.89% (active).
Regarding `COc1ccc(C(=O)N2N=C(c3ccc(Br)cc3)CC2c2cn(-c3ccccc3)nc2-c2ccccc2)cc1` (stereo not given), the growth is 78% (inactive).
With `O=CN/N=C/c1ccc(Cl)c([N+](=O)[O-])c1` the figure was 28.6% (inactive).
In the case of `O=C1CCNC1`, the growth was 96.5% (inactive).
In the case of `O=c1[nH]c2cc(O)ccc2n2cc3c(F)cccc3c12`, the growth is 29.4% (inactive).
As to `O=C(CCC(=O)N(CCO)CCO)N(CCO)CCO`, the growth was 96% (inactive).
Consider `O=C(CCl)NC1c2ccccc2Oc2ccccc21`, for which the growth is 97.9% (inactive).
`CC(=O)N1CCN(CCNC(=O)n2cc(-c3ccncc3)c(-c3cc(O)cc(Cl)c3)n2)CC1`: the growth is 106% (inactive).
In the case of `CC(C)OCC1CO1` (stereo not given) it was 100% (inactive).
Regarding `Oc1ccc(Br)cc1/C=N/NC(=S)NC12CC3CC(CC(C3)C1)C2`, the growth was 36.5% (inactive).
On to `CC(=O)N1CCN(CCNC(=O)n2cc(-c3ccncc3)c(-c3ccc(O)c(Cl)c3)n2)CC1`, for which the growth is 141% (inactive).
With `CCOC(=O)/C(C#N)=C(/CC)OCC` the figure was 92.2% (inactive).
Consider `O=C1Nc2c(c(=O)n(-c3ccccc3)c3ccccc23)C(c2ccc(Cl)cc2)N1` (stereo not given), for which the growth was 95.5% (inactive).
With `N=C(c1ccccc1)N(Cc1ccccc1)Cc1ccccc1`, the growth was 84% (inactive).
With `COc1cccc(NC(=O)NCCNc2nccc(-c3c(-c4ccc(F)cc4)nc4sccn34)n2)c1` the figure was 115% (inactive); with `Cc1ccc(NC(=O)CCl)cc1Cl`, 97.1% (inactive).
